# BJeLR lethal = MLPCN primary cell-based screen for lethality selective to Ras in HRASV12 cells; 300,000 compounds, 0.17% hits; AID 1554, 2009; BJeLR (HRASV12) viability, CellTiter-Glo ATP luminescence, 48 h; inhibition, % (test concentration not listed); in the data active = inhibition above about 50%
# PriA SSB inh = inhibitors of Klebsiella pneumoniae PriA binding to SSB C-terminal tail, primary screen, biochemical, AlphaScreen | PriA–SSB C-terminal tail interaction (Klebsiella pneumoniae) | 430,000 compounds, 0.6% hits | inhibition, % at 33 µM | AlphaScreen SSBct-PriA binding, biotinylated peptide; in the data active = inhibition mostly above about 37%, no sharp cut-off; inactive = mostly below about 20%;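 also: plate controls were negative control peptide for no effect and reference peptide for full effect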
# 3CLpro inhibitor = SARS-CoV 3CLpro protease inhibitors, primary screen, biochemical, quenched FRET; Replicase polyprotein 1ab (Severe acute respiratory syndrome coronavirus), P0C6X7; recombinant SARS-CoV 3CLpro, quenched FRET peptide cleavage; inhibition, % at 6 µM; 290,000 compounds, 0.14% hits; AID 1706, 2009; in the data active = inhibition above about 12%
# An asterisk follows results filed as active; · = not tested or not shown; + = active, no number. Only some compounds are listed: those with a hit (about 0.78% of all), similar ones and a draw of the others.
SMILES,BJeLR lethal,PriA SSB inh,3CLpro inhibitor
COc1cc(C(=O)Nc2ccncc2)cc(OC)c1OC,-7.3,4.5,3.5
Cc1ccc(NC(=O)CSc2ncnc3c2oc2ccccc23)cc1Cl,·,-12.0,·
CCc1cccc2sc(N(CCN(C)C)C(=O)c3cccc(SC)c3)nc12,·,42.0*,·
COc1ccc(OC)c(-c2ccc(=O)n(Cc3c(F)cccc3Cl)n2)c1,·,-23.0,·
Cc1ccccc1[C@@H]1CCN(C(=O)Cn2cncn2)CCS1,·,-11.0,·
Cc1nc(SCC(=O)N2CCOCC2)c2c3c(sc2n1)CCCC3,·,3.0,·
Cc1ccc(C=NNC(=O)c2cc(-c3ccncc3)nc3ccccc23)o1,·,9.2,·
Nc1c(C(=O)NCC2CCCO2)c2nc3ccccc3nc2n1/N=C\c1ccco1 (stereo unspecified),·,5.0,·
CCOc1cc(C2C(=C(O)c3ccc(OC(C)C)cc3)C(=O)C(=O)N2CCCOC)ccc1O (stereo unspecified),·,-13.3,·
O=[N+]([O-])c1cc(-n2cccc2)ccc1N1CCOCC1,-10.9,46.6*,-2.7
O=[N+]([O-])c1ccc(NS(=O)(=O)Cc2ccccc2)cc1,·,13.0,·
CCOC(=O)C1CCN(Cc2cc(Cl)c3cccnc3c2O)CC1,·,96.0,·
CO[C@@](C)(CNC(=O)c1ccco1)c1cccc(Cl)c1,·,0.0,·
O=C(NCCCN1CCN(c2ccccc2)CC1)NCc1ccc(Cl)cc1,·,8.0,·
CCCCn1c(NS(=O)(=O)c2ccc(Cl)cc2)c(S(=O)(=O)c2ccccc2)c2nc3ccccc3nc21,·,51.0,·
Oc1ccc(CNc2ccccc2F)c2cccnc12,-10.9,-6.7,-3.4
CNC(=O)c1c(NC(=O)c2ccccc2Cl)sc(C)c1C,·,-8.0,·
O=C(O)CCc1csc(NC(=O)Nc2ccc(Cl)cc2)n1,·,10.0,·
Cc1cccc(N2CCN(S(=O)(=O)c3cccc4nonc34)CC2)c1C,-1.4,39.2*,4.6
O=C(CS(=O)(=O)c1ccccc1)N(CCN1CCOCC1)c1nc2c(Cl)cccc2s1,·,8.0,·
CS(=O)(=O)N1CC(C(=O)Nc2ccc(C(N)=O)cc2)C1,·,19.0,·
CC1=CC(=NOS(=O)(=O)c2ccccc2)C(C(C)C)=CC1=O,·,1.7,·
Cc1ncc(CO)c2cc(C(=O)c3ccc4c(c3)OCO4)c(=O)oc12,·,-13.0,·
COC1(CNC(=O)CCc2ccccc2Br)CCSC1 (stereo unspecified),·,4.0,·
O=C(Cc1csc(Nc2cccc(Cl)c2)n1)NCCc1c[nH]c2ccccc12,·,36.0*,·
SMILES,BJeLR lethal,PriA SSB inh,3CLpro inhibitor
Cc1cc(=O)[nH]c(-n2nc(C)cc2N)n1,·,96.0*,·
O=C(NCc1ccc(F)cc1)N1CC(Oc2nc3ccccc3s2)C1,·,1.0,·
c1ccc(-n2c(SCc3ccncc3)nnc2-c2ccco2)cc1,-0.3,-6.6,0.3
COc1ccc(S(=O)(=O)Nc2ccc3c(c2)N(C(=O)C2CCCC2)CC3)cc1Cl,·,0.0,·
O=C(Cc1csc(NC(=O)Nc2ccc(Cl)cc2)n1)NCCc1c[nH]c2ccccc12,·,52.0*,·
COc1cc(/C=N/NC(=O)CSc2cccc3cccnc23)cc(OC)c1OC,·,+,·
Nc1nc2ccc(C(=O)NCCO)cc2s1,·,81.0*,·
COc1cc(OC)c2c(-c3ccccc3)cc(=O)oc2c1C(CCN1CCCCC1)c1ccc(N(C)C)cc1 (stereo unspecified),3.9,74.3*,·
NC(=O)c1cn(C2OC(CO)C(O)C2O)c2ncnc(N)c12 (stereo unspecified),91.0*,-6.7,0.5
CNC(=O)c1nsc(C(=O)NCc2ccc(C(F)(F)F)cc2)c1N,·,-8.0,·
CC1(C)C2CC=C(C=NNC(=O)C3CC3)C1C2 (stereo unspecified),·,-9.3,·
O=C(O)CCc1ccc(O)c2ncccc12,·,113.5*,·
CCN(CC)c1ccc2cc(-c3nc4ccccc4[nH]3)c(=O)oc2c1,11.6,-21.7,-39.5
CCCC(=O)OCCNc1cc(Sc2nccn2C)c2nonc2c1[N+](=O)[O-],93.5*,9.6,-1.2
CC(CCc1ccccc1)NC(=O)C1CN(c2nc3ccc(F)cc3s2)C1 (stereo unspecified),·,-9.0,·
Cc1ccccc1[C@@H]1CCN(C(=O)c2c(-c3ccccc3Cl)noc2C)CCS1,·,-6.0,·
CC1=CC(=NNc2ccccc2[N+](=O)[O-])CC(C)(C)C1,·,116.7*,·
CC1=NN(Cc2ccc(Cl)c(Cl)c2)c2nc3c(c(=O)n(C)c(=O)n3C)n2C1C (stereo unspecified),·,12.0,·
CC(C)(C)c1ccc(OCCNC(=O)c2ncn[nH]2)cc1,7.0,56.6*,-3.0
Cc1ccc(C)c(NC(=O)C(=O)NC[C@@H](c2cccn2C)N2CCc3ccccc3C2)c1,·,-11.0,·
CN1CCN(N=Cc2c3ccccc3c(Cl)c3ccccc23)CC1,·,52.9*,·
O=C(Nc1ccc2c(c1)CN(C(=O)c1ccco1)CC2)c1csc(-c2ccccc2)n1,·,-4.0,·

# Bioassay records deposited in PubChem by several laboratories.
